Measurements reported in the supplement of paper PMC4709259.
Structures can show the parent of a compound that is named as a salt. ± gives the standard deviation.

System: Jurkat
Assay: mean cell size (FSC-A) relative to DMSO control (fraction of control); higher = larger cells
Conditions: 48 h
Procedure, shortened: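 Jurkat cells seeded at 600 cells/µl were incubated 1 h, then exposed for 48h to the Enzo Screen-Well FDA Approved Drug Library v2.0 at 25µM in 0.9% (v/v) final DMSO. Drugs that cut counts below 20% of controls were diluted 10-fold and retested, down to 25nM. Cell count and mean cell size (forward scatter area) were read on an Accuri C6 flow cytometer, relative to solvent-only controls. Plates held 6-12 controls; values are means of 3 biological replicates.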

| SMILES | mean cell size |
| --- | --- |
| COc1c(C)c2c(c(O)c1C/C=C(\C)CCC(=O)O)C(=O)OC2 [Mycophenolic Acid] (concentration: 2.5 µM) | 1.01 ± 0.014 |
| C[N+]1(C)[C@@H]2CC[C@H]1C[C@@H](OC(=O)C(O)c1ccccc1)C2 (some centres undefined) [Homatropine Methylbromide] (concentration: 25 µM) | 0.9418 ± 0.0067 |
| COc1ccc2[nH]c([S+]([O-])Cc3ncc(C)c(OC)c3C)nc2c1 (centres undefined) [Omeprazole] (concentration: 25 µM) | 0.946 ± 0.035 |
| CNCC[C@H](Oc1cccc2ccccc12)c1cccs1 [Duloxetine·HCl] (concentration: 25 µM) | 1.02 ± 0.069 |
| CNCCCN1c2ccccc2CCc2ccccc21 [Desipramine·HCl] (concentration: 25 µM) | 0.9721 ± 0.0012 |
| CCC1(C)CC(=O)NC1=O (centres undefined) [Ethosuximide] (concentration: 25 µM) | 1.05 ± 0.025 |
| COc1ccccc1OCC(O)CN1CCN(CC(=O)Nc2c(C)cccc2C)CC1 (centres undefined) [Ranolazine·2HCl] (concentration: 25 µM) | 0.987 ± 0.031 |
| CC1(C)O[C@@H]2C[C@H]3[C@@H]4C[C@H](F)C5=CC(=O)CC[C@]5(C)[C@H]4[C@@H](O)C[C@]3(C)[C@]2(C(=O)CO)O1 [Flurandrenolide] (concentration: 25 µM) | 0.916 ± 0.035 |
| Cc1ccc(C(=O)c2cc(O)c(O)c([N+](=O)[O-])c2)cc1 [Tolcapone] (concentration: 25 µM) | 0.966 ± 0.023 |
| NC(=O)OCC(COC(N)=O)c1ccccc1 [Felbamate] (concentration: 25 µM) | 1.02 ± 0.053 |
| CN1CC2c3ccccc3Oc3ccc(Cl)cc3C2C1 (centres undefined) [Asenapine Maleate] (concentration: 25 µM) | 0.938 ± 0.019 |
| CCc1nn(CCCN2CCN(c3cccc(Cl)c3)CC2)c(=O)n1CCOc1ccccc1 [Nefazodone·HCl] (concentration: 25 µM) | 0.924 ± 0.015 |
| Nc1ccn([C@@H]2O[C@H](CO)[C@@H](O)C2(F)F)c(=O)n1 [Gemcitabine·HCl] (concentration: 25 nM) | 1.12 ± 0.024 |
| COC(=O)N[C@H](C(=O)N[C@@H](Cc1ccccc1)[C@@H](O)CN(Cc1ccc(-c2ccccn2)cc1)NC(=O)[C@@H](NC(=O)OC)C(C)(C)C)C(C)(C)C [Atazanavir] (concentration: 25 µM) | 1.04 ± 0.052 |
| Brc1c(NC2=NCCN2)ccc2nccnc12 [Brimonidine] (concentration: 25 µM) | 0.954 ± 0.027 |
| Cc1ncc([N+](=O)[O-])n1CCO [Metronidazole] (concentration: 25 µM) | 0.928 ± 0.012 |
| COc1ccc2[nH]c([S@@+]([O-])Cc3ncc(C)c(OC)c3C)nc2c1 [Esomeprazole Potassium] (concentration: 25 µM) | 0.98 ± 0.027 |
| C#C[C@]1(O)CC[C@H]2[C@@H]3CCC4=CC(=O)CC[C@@H]4[C@H]3C(=C)C[C@@]21CC [Etonogestrel] (concentration: 25 µM) | 0.997 ± 0.025 |
| COc1ccc2cc(CCC(C)=O)ccc2c1 [Nabumetone] (concentration: 25 µM) | 0.938 ± 0.032 |
| O=C1CN2Cc3c(ccc(Cl)c3Cl)N=C2N1 [Anagrelide] (concentration: 25 µM) | 1 ± 0.023 |

| SMILES | mean cell size |
| --- | --- |
| Cc1onc(-c2ccccc2Cl)c1C(=O)N[C@@H]1C(=O)N2[C@@H]1SC(C)(C)[C@@H]2C(=O)O [Cloxacillin·Na] (concentration: 25 µM) | 0.99 ± 0.031 |
| CNS(=O)(=O)CCc1ccc2[nH]cc(C3CCN(C)CC3)c2c1 [Naratriptan·HCl] (concentration: 25 µM) | 0.95 ± 0.019 |
| CC(C)(C)NC(=O)[C@@H]1CN(Cc2cccnc2)CCN1C[C@@H](O)C[C@@H](Cc1ccccc1)C(=O)N[C@H]1c2ccccc2C[C@H]1O [Indinavir] (concentration: 25 µM) | 0.93 ± 0.056 |
| Cc1ccc(C)c(OCCCC(C)(C)C(=O)O)c1 [Gemfibrozil] (concentration: 25 µM) | 0.956 ± 0.026 |
| C[C@]12CC[C@@H]3c4ccc(O)cc4CC[C@H]3[C@@H]1CC[C@@H]2O [Estradiol] (concentration: 25 µM) | 0.892 ± 0.026 |
| CCNC(=O)CCC/C=C\C[C@@H]1[C@@H](/C=C/[C@@H](O)CCc2ccccc2)[C@H](O)C[C@@H]1O [Bimatoprost] (concentration: 25 µM) | 0.87 ± 0.025 |
| NCCCC(N)(C(=O)O)C(F)F (centres undefined) [Eflornithine·HCl] (concentration: 25 µM) | 0.958 ± 0.019 |
| Clc1cccc(Cl)c1NC1=NCCN1 [Clonidine·HCl] (concentration: 25 µM) | 0.931 ± 0.049 |
| CC(C)(S)[C@@H](N)C(=O)O [Penicillamine (D-Penicillamine)] (concentration: 25 µM) | 0.954 ± 0.042 |
| CCCN(CCC)CCc1cccc2c1CC(=O)N2 [Ropinirole·HCl] (concentration: 25 µM) | 0.974 ± 0.012 |
| NC(=O)c1cn(Cc2c(F)cccc2F)nn1 [Rufinamide] (concentration: 25 µM) | 0.968 ± 0.042 |
| O=C(O)c1ccc(-n2nc(-c3ccccc3O)nc2-c2ccccc2O)cc1 [Deferasirox] (concentration: 2.5 µM) | 1.07 ± 0.021 |
| COc1cc(C(=O)NS(=O)(=O)c2ccccc2C)ccc1Cc1cn(C)c2ccc(NC(=O)OC3CCCC3)cc12 [Zafirlukast] (concentration: 25 µM) | 0.959 ± 0.06 |
| OCCN1C[C@H](O)[C@@H](O)[C@H](O)[C@H]1CO [Miglitol] (concentration: 25 µM) | 0.994 ± 0.04 |
| CN1CCCC(n2nc(Cc3ccc(Cl)cc3)c3ccccc3c2=O)CC1 (centres undefined) [Azelastine·HCl] (concentration: 25 µM) | 0.923 ± 0.037 |
| Cc1onc(-c2ccccc2)c1C(=O)N[C@@H]1C(=O)N2[C@@H]1SC(C)(C)[C@@H]2C(=O)O [Oxacillin·Na] (concentration: 25 µM) | 0.9367 ± 0.005 |
| CCCCC[C@H](O)/C=C/[C@H]1[C@H](O)CC(=O)[C@@H]1C/C=C\CCCC(=O)O [Dinoprostone] (concentration: 25 µM) | 0.88 ± 0.019 |
| NS(=O)(=O)c1cc(C(=O)O)c(NCc2ccco2)cc1Cl [Furosemide] (concentration: 25 µM) | 0.932 ± 0.034 |
| CC1=C(C(=O)O)N2C(=O)[C@@H](NC(=O)[C@H](N)c3ccc(O)cc3)[C@H]2SC1 [Cefadroxil] (concentration: 25 µM) | 0.937 ± 0.014 |
